# About 7,900 targets were measured; listed, in parts, are those with a hit and a random draw of the rest. About 0.6% of all pairs of compound and target were hits. A number with no mark means an inactive call.
# Compound: Cc1cc(Nc2cc(N3CCN(C)CC3)nc(Sc3ccc(NC(=O)C4CC4)cc3)n2)n[nH]1 [tozasertib]
# Assay: log2 fold change, soluble protein after heating vs DMSO (PISA); higher = thermal stabilisation; K562 cells, 10 uM, 30 min; active = over 0.2 and 3.5 SD of the protein, either way, in both replicates (recomputed)
# How it was run: (§1)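 K562 cells at 2×10^6 cells/mL were treated with 10 μM compound for 30 min. Aliquots were heated for 3 min across 48°C-58°C, pooled, and extracted in PBS with 0.5% NP-40 at 4°C; soluble protein was the supernatant after 21,000xg for 90 min. Soluble protein was quantified by TMTpro 16plex LC-MS/MS with channel sums equalised, and reported as log2 fold change in thermal stability against DMSO controls, with values from duplicates.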
# Sequence of UniProt Q13523 (Q13523 whole entry, looked up): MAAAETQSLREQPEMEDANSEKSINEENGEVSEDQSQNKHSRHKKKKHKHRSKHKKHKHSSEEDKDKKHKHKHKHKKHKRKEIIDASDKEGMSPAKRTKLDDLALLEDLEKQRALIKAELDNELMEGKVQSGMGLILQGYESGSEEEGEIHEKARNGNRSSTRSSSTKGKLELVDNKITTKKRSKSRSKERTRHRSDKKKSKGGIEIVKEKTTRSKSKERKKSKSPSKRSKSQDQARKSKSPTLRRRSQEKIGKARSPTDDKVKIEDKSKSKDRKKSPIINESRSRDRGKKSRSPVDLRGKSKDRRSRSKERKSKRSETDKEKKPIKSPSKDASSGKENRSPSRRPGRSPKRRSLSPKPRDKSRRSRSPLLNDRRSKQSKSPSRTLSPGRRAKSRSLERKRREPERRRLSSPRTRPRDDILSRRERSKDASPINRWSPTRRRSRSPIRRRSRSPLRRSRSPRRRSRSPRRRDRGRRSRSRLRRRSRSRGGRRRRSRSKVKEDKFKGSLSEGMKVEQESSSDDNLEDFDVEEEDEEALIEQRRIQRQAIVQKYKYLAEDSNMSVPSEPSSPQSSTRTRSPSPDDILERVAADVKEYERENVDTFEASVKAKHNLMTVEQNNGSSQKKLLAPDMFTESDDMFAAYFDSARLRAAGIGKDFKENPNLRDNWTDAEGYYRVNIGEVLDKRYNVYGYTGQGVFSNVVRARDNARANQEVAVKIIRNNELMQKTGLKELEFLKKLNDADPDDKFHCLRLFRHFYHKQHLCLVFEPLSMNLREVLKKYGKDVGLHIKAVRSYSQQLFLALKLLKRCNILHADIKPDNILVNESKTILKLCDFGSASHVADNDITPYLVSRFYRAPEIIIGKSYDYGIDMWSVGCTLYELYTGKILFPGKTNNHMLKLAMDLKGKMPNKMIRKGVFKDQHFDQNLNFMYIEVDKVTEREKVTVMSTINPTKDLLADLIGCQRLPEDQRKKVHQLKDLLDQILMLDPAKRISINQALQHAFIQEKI
# Sequence of UniProt Q8TBX8 (Q8TBX8 whole entry, looked up): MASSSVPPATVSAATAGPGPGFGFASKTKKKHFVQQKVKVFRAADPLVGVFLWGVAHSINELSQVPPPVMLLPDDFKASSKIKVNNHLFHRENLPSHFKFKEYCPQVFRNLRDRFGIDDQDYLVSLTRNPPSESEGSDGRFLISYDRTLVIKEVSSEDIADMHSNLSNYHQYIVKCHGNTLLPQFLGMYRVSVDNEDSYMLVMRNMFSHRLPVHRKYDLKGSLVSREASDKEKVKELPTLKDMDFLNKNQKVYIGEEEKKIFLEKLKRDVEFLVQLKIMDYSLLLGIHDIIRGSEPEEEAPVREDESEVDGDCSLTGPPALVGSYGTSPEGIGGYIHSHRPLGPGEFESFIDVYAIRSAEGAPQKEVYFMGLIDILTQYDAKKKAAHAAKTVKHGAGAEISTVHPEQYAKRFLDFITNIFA
# Sequence of UniProt Q96HA1 (Q96HA1 whole entry, looked up): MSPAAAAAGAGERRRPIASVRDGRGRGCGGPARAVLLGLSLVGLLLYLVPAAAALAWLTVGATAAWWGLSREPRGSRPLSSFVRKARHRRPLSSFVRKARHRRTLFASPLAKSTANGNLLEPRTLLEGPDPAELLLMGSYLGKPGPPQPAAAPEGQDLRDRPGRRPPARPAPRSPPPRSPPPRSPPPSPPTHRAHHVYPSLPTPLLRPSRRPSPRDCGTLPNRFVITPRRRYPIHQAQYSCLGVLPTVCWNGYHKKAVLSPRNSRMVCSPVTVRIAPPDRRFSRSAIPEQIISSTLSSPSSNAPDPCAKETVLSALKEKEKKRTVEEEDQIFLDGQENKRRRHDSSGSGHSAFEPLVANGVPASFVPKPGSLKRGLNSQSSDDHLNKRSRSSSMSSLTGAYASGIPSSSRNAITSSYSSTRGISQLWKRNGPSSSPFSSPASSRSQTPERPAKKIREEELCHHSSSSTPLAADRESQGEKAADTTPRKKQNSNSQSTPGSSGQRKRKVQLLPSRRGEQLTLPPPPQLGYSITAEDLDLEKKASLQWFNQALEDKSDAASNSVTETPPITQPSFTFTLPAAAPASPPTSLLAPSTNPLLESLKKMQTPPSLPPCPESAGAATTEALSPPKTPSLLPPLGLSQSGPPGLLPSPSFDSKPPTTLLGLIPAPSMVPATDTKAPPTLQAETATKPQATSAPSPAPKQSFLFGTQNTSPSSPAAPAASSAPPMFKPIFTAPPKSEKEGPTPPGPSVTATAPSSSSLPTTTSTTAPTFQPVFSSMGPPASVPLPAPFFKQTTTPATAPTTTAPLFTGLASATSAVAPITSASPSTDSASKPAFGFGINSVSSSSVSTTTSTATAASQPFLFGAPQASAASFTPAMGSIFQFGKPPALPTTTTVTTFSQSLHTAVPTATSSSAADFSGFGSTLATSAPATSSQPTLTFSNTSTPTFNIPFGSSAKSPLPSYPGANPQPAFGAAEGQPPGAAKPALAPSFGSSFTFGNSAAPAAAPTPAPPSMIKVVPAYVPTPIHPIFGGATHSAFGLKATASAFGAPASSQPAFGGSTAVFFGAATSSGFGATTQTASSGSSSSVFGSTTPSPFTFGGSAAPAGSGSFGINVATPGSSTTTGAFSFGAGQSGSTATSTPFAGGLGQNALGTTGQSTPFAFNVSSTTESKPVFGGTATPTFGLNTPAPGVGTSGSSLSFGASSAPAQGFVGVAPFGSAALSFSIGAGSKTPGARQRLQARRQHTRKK
# Sequence of UniProt O15067 (O15067 whole entry, looked up): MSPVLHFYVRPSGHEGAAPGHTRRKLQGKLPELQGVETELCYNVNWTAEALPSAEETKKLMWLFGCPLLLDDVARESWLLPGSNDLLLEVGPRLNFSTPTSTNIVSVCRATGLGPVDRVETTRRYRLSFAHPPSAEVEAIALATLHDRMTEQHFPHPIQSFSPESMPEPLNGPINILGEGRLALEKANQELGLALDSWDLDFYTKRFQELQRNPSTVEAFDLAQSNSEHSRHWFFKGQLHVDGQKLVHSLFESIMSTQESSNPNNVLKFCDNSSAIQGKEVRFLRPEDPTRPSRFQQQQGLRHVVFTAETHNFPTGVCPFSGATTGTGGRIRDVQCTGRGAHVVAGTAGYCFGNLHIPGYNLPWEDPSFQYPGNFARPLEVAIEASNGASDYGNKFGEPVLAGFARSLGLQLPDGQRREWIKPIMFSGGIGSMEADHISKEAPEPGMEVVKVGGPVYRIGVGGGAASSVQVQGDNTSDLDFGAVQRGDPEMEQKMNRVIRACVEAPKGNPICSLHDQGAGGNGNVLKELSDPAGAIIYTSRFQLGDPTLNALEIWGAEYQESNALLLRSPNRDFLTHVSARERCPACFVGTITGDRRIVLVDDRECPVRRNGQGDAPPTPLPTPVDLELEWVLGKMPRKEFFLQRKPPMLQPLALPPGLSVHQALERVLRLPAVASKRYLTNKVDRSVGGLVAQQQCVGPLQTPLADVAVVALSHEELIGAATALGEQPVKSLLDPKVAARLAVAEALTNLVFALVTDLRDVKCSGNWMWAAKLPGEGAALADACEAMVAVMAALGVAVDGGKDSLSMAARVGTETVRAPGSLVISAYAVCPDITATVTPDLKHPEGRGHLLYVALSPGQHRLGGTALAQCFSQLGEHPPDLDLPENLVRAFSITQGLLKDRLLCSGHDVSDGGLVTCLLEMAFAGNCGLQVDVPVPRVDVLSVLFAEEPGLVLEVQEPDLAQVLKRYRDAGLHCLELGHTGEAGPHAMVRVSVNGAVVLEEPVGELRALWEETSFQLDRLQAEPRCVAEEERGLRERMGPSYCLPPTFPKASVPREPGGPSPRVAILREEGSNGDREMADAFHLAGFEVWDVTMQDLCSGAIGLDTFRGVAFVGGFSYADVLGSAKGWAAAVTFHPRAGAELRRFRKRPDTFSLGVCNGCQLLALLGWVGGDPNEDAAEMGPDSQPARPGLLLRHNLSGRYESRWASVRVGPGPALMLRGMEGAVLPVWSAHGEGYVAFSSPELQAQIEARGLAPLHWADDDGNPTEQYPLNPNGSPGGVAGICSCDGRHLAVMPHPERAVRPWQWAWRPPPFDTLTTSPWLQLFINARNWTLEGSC
# Sequence of UniProt O00232 (O00232 whole entry, looked up): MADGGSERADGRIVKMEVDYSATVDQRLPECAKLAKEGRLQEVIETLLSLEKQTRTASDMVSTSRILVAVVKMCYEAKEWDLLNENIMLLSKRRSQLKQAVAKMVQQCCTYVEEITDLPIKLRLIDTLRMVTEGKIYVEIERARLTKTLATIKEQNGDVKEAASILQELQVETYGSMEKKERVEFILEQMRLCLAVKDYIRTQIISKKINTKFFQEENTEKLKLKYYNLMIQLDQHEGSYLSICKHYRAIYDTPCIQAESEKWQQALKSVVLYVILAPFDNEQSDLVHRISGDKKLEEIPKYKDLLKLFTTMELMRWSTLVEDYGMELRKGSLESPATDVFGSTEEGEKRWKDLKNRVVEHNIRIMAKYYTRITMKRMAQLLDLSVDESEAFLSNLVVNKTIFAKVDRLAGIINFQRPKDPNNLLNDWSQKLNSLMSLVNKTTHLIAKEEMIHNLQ
# Sequence of UniProt O15355 (O15355 whole entry, looked up): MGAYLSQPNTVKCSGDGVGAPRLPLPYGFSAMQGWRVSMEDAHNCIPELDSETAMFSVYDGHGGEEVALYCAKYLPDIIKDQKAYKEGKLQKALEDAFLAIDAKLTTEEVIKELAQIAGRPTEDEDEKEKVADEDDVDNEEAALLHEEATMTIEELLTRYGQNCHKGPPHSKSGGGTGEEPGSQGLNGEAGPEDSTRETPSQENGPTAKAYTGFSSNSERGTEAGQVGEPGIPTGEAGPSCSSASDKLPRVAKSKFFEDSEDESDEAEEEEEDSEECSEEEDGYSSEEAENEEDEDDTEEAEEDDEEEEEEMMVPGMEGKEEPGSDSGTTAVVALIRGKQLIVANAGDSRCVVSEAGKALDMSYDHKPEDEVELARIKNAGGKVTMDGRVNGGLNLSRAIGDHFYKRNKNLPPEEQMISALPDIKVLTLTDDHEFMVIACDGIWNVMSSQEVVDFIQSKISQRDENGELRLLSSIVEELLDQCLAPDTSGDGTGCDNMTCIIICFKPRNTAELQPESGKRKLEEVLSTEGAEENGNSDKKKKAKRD
row,Target,log2 fold change
1,POLR1A (UniProt O95602),-0.145
2,PBK (UniProt Q96KB5),0.109
3,PFAS (UniProt O15067),-0.132
4,PRKACA (UniProt P17612),-0.014
5,PSMD12 (UniProt O00232),0.068
6,POGLUT1 (UniProt Q8NBL1),0.004
7,PTDSS1 (UniProt P48651),-0.048
8,PRKAB2 (UniProt O43741),0.044
9,PPM1G (UniProt O15355),0.081
10,PARL (UniProt Q9H300),-0.017
11,PIP4K2C (UniProt Q8TBX8),0.018
12,PRPF4B (UniProt Q13523),0.062
13,POM121 (UniProt Q96HA1),0.014

# Compound: Cc1cc(SCc2sc(-c3ccc(C(F)(F)F)cc3)nc2C)ccc1OCC(=O)O
# Assay: as above
# How it was run: as §1
row,Target,log2 fold change
1,PARN (UniProt O95453),0.069
2,PEF1 (UniProt Q9UBV8),0.019
3,POLD1 (UniProt P28340),0.046
4,PARG (UniProt Q86W56),0.123
5,PRMT7 (UniProt Q9NVM4),0.12
6,PDLIM7 (UniProt Q9NR12),0.004
7,POLD3 (UniProt Q15054),0.008
8,POLR2A (UniProt P24928),0.023
9,PLD3 (UniProt Q8IV08),-0.023
10,PPIL1 (UniProt Q9Y3C6),0.014
11,PPP2R5A (UniProt Q15172),0.072
12,PPOX (UniProt P50336),0.091
13,PLBD2 (UniProt Q8NHP8),-0.028
14,PRKAR2B (UniProt P31323),0.112
15,PJA2 (UniProt O43164),-0.118
16,PCBP1 (UniProt Q15365),0.07
17,PGK2 (UniProt P07205),-0.093
18,PSMD6 (UniProt Q15008),0.03
19,POLR2K (UniProt P53803),0.001

row,Target,log2 fold change
1,PSMD9 (UniProt O00233),-0.026
2,PDSS2 (UniProt Q86YH6),0.149
3,PYGL (UniProt P06737),-0.023
4,PYGB (UniProt P11216),-0.002
5,PDE12 (UniProt Q6L8Q7),0
6,POLR1A (UniProt O95602),0.08
7,PBK (UniProt Q96KB5),0.157
8,PFAS (UniProt O15067),0.081
9,PRKACA (UniProt P17612),0.112
10,PSMD12 (UniProt O00232),0.057
11,POGLUT1 (UniProt Q8NBL1),0.037
12,PTDSS1 (UniProt P48651),0.105
13,PRKAB2 (UniProt O43741),0.051
14,PPM1G (UniProt O15355),0.171
15,PARL (UniProt Q9H300),-0.035
16,PIP4K2C (UniProt Q8TBX8),0.057
17,PRPF4B (UniProt Q13523),0.01
18,POM121 (UniProt Q96HA1),0.008

# Compound: Cc1ccc(-n2nc(C(C)(C)C)cc2NC(=O)Nc2ccc(OCCN3CCOCC3)c3ccccc23)cc1 [doramapimod]
# Assay: as above
# How it was run: as §1
row,Target,log2 fold change
1,PARN (UniProt O95453),-0.037
2,PEF1 (UniProt Q9UBV8),-0.091
3,POLD1 (UniProt P28340),-0.018
4,PARG (UniProt Q86W56),0.015
5,PRMT7 (UniProt Q9NVM4),0.038
6,PDLIM7 (UniProt Q9NR12),0.012
7,POLD3 (UniProt Q15054),-0.012
8,POLR2A (UniProt P24928),-0.009
9,PLD3 (UniProt Q8IV08),0.001
10,PPIL1 (UniProt Q9Y3C6),0.031
11,PPP2R5A (UniProt Q15172),-0.019
12,PPOX (UniProt P50336),0.378
13,PLBD2 (UniProt Q8NHP8),0.022
14,PRKAR2B (UniProt P31323),0.073
15,PJA2 (UniProt O43164),0.033
16,PCBP1 (UniProt Q15365),-0.016
17,PGK2 (UniProt P07205),-0.109
18,PSMD6 (UniProt Q15008),0.057
19,POLR2K (UniProt P53803),-0.059

row,Target,log2 fold change
1,PSMD9 (UniProt O00233),0.001
2,PDSS2 (UniProt Q86YH6),0.049
3,PYGL (UniProt P06737),0.001
4,PYGB (UniProt P11216),-0.005
5,PDE12 (UniProt Q6L8Q7),-0.027
6,POLR1A (UniProt O95602),0.141
7,PBK (UniProt Q96KB5),0.015
8,PFAS (UniProt O15067),-0.018
9,PRKACA (UniProt P17612),0.019
10,PSMD12 (UniProt O00232),0.019
11,POGLUT1 (UniProt Q8NBL1),0.029
12,PTDSS1 (UniProt P48651),0.151
13,PRKAB2 (UniProt O43741),-0.041
14,PPM1G (UniProt O15355),-0.008
15,PARL (UniProt Q9H300),-0.009
16,PIP4K2C (UniProt Q8TBX8),-0.044
17,PRPF4B (UniProt Q13523),0.044
18,POM121 (UniProt Q96HA1),0.134
